Measurements as given in the supplement of paper PMC11732987, “Enantioselective OTUD7B fragment discovery through chemoproteomics screening and high-throughput optimisation” (Communications Chemistry, 2025).

How the values were obtained:
Assay in all cases: log2 ratio of Biotin-Ahx-Ub-VS probe labelling (fragment/DMSO); higher = less target engagement (more negative = stronger competition), active = hit call of the paper (q ≤ 0.05, log2 ratio ≤ -1)
Details in all cases: compound concentration: 200 uM; treatment time: 3 h
USP42 = target: T1, USP42 (UniProt Q9H9J4)
T1 sequence (whole entry): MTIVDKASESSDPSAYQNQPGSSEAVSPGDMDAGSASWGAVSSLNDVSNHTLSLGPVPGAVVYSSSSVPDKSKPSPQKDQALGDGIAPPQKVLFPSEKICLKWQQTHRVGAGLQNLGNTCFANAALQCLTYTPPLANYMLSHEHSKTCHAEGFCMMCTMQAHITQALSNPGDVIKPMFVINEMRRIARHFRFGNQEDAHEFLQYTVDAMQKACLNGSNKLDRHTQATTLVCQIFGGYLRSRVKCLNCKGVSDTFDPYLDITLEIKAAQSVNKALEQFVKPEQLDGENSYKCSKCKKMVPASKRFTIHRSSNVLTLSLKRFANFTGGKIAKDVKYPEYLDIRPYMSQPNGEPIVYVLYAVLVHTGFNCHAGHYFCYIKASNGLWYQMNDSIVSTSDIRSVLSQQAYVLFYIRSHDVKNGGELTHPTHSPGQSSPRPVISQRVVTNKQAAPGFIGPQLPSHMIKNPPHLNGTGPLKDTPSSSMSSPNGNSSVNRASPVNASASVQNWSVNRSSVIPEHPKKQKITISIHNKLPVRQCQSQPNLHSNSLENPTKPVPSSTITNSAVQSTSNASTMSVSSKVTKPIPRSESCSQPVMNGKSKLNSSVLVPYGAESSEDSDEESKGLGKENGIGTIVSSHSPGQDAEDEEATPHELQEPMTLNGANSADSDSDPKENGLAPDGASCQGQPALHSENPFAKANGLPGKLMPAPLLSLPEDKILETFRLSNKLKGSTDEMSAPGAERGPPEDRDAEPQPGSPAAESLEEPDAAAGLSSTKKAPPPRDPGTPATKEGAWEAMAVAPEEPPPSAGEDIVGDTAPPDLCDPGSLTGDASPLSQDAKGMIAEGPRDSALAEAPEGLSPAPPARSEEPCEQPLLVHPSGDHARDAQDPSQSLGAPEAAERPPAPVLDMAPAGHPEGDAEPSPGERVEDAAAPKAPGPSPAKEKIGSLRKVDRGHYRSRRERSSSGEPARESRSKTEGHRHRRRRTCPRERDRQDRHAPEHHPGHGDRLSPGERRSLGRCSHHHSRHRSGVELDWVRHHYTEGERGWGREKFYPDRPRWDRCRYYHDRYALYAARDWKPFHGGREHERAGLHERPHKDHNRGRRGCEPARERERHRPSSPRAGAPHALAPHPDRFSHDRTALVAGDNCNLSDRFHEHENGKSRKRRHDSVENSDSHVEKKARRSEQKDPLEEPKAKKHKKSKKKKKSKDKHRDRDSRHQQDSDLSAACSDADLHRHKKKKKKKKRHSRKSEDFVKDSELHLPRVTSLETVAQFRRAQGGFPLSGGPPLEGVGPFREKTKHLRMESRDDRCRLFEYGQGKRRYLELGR
In short: (§1)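 HEK293T lysate (495 µg per sample, in Tris/CHAPS/IGEPAL buffer with protease inhibitors) was exposed in triplicate for 3 h to fragment at 200 µM or to vehicle, then to Biotin-Ahx-Ub-VS at 0.5 µM final for 1 h. Labelled DUBs were enriched on NeutrAvidin, digested with LysC and trypsin, and analysed by diaPASEF LC-MS/MS. Spectronaut label-free quantities were normalised to the global median, and values are average log2 ratios of fragment over vehicle from an unpaired t-test. Only proteins with ≥2 unique peptides were used.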

USP46 = USP46 (UniProt P62068)
Chain of USP46 (P62068 whole entry): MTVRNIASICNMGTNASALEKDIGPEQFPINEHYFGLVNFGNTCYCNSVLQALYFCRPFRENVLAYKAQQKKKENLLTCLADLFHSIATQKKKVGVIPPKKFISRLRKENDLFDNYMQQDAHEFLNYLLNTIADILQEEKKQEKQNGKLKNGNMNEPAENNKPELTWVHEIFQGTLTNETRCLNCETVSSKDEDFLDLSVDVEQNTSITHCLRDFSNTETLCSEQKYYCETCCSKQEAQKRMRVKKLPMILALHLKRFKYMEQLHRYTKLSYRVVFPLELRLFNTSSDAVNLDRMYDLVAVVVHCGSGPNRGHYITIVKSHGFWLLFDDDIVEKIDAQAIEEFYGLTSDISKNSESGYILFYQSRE
In short: as §1

USP47 = target: T2, USP47 (UniProt Q96K76)
T2 sequence (whole entry): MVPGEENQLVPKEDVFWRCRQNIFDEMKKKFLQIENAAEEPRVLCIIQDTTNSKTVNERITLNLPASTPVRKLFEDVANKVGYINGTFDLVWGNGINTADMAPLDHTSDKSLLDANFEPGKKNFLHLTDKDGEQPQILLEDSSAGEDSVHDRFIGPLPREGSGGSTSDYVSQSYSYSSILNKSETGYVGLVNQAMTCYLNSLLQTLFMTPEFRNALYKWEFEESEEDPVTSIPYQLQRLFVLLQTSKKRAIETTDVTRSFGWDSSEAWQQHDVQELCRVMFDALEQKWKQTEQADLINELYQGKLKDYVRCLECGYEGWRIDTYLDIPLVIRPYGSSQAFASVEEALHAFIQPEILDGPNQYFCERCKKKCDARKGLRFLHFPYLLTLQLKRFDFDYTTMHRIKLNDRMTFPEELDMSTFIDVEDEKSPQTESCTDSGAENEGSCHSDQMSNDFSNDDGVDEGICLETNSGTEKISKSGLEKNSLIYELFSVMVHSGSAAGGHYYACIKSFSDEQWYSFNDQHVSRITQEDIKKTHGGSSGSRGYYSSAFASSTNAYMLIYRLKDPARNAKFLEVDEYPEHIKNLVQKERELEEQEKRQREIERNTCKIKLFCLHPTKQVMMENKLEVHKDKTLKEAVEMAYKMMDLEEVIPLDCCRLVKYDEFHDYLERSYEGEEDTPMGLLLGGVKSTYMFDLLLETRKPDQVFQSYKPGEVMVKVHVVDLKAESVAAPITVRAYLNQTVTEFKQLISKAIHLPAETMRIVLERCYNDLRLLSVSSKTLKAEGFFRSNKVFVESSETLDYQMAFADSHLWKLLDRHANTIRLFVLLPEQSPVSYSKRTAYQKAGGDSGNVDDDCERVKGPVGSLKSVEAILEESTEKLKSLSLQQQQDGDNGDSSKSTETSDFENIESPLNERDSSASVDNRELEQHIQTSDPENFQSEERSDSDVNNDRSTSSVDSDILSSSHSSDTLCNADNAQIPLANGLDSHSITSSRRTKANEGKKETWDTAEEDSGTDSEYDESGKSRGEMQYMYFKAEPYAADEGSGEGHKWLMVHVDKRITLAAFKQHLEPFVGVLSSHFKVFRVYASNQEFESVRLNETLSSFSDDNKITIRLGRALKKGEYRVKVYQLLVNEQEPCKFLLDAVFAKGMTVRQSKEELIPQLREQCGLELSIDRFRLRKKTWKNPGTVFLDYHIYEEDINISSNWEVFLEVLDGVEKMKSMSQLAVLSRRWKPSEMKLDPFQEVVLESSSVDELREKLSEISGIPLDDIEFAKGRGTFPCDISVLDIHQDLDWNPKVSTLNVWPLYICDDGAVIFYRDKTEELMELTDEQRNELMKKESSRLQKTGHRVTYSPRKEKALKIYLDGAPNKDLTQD
In short: as §1

USP48 = target: T3, USP48 (UniProt Q86UV5)
T3 sequence (whole entry): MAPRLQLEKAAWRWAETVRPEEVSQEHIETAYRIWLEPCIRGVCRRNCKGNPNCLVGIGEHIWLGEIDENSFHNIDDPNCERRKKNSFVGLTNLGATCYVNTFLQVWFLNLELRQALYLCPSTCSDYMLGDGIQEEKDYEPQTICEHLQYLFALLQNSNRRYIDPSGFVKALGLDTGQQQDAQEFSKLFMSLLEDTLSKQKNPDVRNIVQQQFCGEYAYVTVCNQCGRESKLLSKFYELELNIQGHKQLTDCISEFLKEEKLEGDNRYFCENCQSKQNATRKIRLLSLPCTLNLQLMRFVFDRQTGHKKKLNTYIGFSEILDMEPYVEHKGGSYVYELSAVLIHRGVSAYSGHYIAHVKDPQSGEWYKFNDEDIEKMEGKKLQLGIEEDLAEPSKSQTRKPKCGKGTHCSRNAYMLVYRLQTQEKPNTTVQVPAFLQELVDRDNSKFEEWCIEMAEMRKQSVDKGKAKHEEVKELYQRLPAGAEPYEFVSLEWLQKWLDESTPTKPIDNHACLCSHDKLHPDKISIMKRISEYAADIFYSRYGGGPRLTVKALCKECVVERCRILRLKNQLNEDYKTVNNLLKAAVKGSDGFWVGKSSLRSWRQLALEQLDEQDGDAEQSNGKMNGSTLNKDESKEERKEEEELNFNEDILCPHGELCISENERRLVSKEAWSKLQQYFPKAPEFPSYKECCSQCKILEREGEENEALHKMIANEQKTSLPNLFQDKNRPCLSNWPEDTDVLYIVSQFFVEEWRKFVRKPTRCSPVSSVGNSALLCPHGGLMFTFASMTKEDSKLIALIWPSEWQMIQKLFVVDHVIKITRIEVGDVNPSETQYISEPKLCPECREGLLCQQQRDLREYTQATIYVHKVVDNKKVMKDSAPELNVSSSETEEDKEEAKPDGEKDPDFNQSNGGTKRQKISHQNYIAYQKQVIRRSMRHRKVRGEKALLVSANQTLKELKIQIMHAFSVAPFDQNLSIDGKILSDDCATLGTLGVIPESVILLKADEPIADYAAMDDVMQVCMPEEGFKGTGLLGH
In short: as §1

USP5 = target: T4, USP5 (UniProt P45974)
T4 sequence (whole entry): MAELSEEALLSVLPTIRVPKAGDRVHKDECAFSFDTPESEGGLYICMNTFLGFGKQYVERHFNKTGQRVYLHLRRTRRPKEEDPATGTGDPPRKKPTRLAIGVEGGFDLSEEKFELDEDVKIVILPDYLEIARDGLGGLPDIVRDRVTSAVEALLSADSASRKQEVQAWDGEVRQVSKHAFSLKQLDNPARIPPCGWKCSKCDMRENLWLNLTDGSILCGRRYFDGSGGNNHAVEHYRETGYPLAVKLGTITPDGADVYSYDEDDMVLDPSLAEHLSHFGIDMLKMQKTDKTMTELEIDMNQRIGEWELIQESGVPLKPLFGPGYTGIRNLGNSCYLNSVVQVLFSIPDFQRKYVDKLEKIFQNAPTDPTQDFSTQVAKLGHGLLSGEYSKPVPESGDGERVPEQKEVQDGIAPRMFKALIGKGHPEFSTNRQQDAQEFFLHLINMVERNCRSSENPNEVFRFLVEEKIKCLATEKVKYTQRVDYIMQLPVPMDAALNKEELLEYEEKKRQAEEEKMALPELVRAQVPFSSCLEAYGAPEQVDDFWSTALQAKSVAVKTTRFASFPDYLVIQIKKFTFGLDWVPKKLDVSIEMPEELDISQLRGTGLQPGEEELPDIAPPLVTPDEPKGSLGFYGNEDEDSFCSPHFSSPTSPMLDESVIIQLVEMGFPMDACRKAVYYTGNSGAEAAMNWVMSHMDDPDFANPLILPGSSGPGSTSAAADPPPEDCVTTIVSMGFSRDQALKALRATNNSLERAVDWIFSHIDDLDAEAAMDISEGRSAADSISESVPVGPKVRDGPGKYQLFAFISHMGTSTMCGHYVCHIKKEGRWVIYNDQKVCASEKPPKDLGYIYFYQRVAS
In short: as §1

USP54 = USP54 (UniProt Q70EL1)
Chain of USP54 (Q70EL1 whole entry): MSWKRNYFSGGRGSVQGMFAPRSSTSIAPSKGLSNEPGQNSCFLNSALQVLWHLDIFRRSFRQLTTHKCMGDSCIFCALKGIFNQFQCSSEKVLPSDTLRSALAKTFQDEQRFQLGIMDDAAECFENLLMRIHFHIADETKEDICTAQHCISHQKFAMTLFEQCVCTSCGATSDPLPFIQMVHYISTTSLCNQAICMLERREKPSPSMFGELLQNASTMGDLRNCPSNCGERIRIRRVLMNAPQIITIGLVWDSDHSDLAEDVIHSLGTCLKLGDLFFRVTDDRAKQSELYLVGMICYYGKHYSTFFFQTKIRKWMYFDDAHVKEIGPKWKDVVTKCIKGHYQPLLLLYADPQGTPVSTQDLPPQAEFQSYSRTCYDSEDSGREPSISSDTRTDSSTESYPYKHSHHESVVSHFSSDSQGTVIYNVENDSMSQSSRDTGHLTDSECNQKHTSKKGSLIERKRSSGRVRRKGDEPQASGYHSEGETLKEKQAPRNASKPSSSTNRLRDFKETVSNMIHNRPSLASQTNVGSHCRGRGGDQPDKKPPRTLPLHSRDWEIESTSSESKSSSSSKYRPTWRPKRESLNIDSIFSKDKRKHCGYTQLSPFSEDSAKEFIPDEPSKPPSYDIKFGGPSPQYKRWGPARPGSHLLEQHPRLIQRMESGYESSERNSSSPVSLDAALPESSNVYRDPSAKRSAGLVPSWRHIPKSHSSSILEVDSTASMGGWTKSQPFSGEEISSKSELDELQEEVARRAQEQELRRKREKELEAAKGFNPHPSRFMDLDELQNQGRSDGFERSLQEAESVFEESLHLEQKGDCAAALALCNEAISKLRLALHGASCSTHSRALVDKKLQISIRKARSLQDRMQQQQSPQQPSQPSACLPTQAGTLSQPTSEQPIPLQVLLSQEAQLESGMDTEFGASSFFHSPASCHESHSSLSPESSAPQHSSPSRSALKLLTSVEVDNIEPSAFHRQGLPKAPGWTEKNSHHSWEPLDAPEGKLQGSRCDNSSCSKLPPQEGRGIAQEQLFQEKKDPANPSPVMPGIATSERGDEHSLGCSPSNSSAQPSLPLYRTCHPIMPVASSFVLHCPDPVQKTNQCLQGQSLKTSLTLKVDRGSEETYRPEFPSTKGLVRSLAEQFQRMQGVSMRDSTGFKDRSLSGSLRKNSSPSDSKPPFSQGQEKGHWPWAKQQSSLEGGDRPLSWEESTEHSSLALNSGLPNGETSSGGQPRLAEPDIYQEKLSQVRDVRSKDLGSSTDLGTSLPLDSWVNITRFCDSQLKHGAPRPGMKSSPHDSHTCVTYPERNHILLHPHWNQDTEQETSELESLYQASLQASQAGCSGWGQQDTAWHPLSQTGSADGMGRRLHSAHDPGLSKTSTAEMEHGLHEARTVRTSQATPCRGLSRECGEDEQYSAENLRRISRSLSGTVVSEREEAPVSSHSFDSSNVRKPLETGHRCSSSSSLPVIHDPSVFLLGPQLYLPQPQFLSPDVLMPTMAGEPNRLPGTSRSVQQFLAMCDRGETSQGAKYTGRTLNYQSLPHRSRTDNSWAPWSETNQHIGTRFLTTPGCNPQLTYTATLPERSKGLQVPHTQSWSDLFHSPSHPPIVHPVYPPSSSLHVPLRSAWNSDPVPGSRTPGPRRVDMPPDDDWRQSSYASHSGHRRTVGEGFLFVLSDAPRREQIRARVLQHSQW
In short: as §1

USP7 = USP7 (UniProt Q93009)
Chain of USP7 (Q93009 whole entry, looked up): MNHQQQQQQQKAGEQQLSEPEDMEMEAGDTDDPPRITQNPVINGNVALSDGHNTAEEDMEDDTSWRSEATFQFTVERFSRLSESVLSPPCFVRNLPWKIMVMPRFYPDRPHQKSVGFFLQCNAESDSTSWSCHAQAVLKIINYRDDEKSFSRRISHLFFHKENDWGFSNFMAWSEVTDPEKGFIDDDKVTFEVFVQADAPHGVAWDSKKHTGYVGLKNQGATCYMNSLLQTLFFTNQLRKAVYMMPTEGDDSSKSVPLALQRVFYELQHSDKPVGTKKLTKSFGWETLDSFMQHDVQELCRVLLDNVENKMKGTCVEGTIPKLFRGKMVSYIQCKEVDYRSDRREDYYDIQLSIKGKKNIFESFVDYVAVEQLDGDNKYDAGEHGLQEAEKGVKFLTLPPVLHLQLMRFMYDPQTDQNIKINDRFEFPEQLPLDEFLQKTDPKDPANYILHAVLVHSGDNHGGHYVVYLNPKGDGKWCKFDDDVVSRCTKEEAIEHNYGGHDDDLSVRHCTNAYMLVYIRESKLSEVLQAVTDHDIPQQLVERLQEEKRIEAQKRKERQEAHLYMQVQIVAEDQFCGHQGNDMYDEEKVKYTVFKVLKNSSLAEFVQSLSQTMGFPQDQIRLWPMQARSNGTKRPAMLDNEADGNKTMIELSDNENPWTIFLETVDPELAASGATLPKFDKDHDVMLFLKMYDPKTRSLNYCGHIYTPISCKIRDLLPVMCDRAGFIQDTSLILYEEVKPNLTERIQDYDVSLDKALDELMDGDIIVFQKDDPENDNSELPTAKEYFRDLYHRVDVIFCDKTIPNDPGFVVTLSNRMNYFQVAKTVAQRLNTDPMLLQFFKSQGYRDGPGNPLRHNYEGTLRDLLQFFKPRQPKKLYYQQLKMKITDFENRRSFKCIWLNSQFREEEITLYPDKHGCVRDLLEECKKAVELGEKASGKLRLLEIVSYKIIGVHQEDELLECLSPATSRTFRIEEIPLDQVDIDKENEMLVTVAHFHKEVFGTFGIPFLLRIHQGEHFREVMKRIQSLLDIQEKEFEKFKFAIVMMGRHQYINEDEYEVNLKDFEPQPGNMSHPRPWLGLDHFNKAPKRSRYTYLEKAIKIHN
In short: as §1

USP8 = target: T5, USP8 (UniProt P40818)
T5 sequence (whole entry): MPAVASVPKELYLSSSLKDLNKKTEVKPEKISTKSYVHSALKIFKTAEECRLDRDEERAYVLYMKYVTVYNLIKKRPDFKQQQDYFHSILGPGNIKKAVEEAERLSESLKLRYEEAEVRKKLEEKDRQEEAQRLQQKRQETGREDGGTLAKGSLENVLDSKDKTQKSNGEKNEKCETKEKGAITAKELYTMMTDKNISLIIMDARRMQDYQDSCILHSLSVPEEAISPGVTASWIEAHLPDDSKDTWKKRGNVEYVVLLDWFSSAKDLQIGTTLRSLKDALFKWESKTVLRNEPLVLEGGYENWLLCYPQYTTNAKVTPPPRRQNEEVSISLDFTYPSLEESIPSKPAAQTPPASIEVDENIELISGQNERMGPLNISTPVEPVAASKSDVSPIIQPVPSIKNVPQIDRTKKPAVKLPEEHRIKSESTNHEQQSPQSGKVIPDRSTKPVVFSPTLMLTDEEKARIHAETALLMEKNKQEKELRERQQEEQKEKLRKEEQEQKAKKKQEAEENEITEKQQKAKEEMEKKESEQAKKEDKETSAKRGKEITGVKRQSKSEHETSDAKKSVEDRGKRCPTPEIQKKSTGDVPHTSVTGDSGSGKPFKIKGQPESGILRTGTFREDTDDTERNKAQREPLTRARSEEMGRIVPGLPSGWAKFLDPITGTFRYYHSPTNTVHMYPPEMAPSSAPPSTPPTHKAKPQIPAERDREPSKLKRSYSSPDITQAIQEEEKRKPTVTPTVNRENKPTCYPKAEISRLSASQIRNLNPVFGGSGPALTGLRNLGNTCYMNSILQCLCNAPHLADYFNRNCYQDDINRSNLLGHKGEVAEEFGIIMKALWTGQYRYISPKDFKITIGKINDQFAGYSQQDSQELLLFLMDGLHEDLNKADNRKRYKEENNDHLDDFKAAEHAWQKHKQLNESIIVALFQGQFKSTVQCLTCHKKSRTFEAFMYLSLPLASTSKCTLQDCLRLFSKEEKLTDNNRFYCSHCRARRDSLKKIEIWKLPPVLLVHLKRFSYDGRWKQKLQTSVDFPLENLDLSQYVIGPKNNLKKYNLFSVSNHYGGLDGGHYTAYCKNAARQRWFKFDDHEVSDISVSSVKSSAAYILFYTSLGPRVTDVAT
In short: as §1

Measured: log2 ratio of Biotin-Ahx-Ub-VS probe labelling

O=C(CCl)Nc1ccccc1C(F)(F)F
inactive: USP42 0.398 | USP46 0.0498 | USP47 -0.374 | USP48 -0.257 | USP5 -0.323 | USP54 0.637 | USP7 -0.404 | USP8 -0.029
